Results taken from PubChem BioAssay (Tox21).
Results filed as inconclusive are left out. Calls of active or inactive are those of the source. Unless noted, the call rests on the fitted dose curve; in most records, active means well fitted curve in the direction sought with a large enough effect in the repeat runs; inconclusive means weak or mixed curves; inactive means no such curve, though single readings can be large; an effect the other way counts as inactive or inconclusive.

How the values were obtained:
[1] = A CellTox Green Cytotoxicity Assay to monitor cytotoxicity in HepG2 cells - 0 hour (AID 1224882); further: nearly all actives have a fitted effect of over 35% in size
Outline: (§1)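 HepG2 cells were seeded together with the CellTox Green dye at 600 cells/well, left 5 h at 37 C/5% CO2, then given compounds in DMSO. Fluorescence from dye bound to dead-cell DNA was read repeatedly over 40 h of treatment at 37 C.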

[2] = A CellTox Green Cytotoxicity Assay to monitor cytotoxicity in HepG2 cells - 32 hour (AID 1224883); further: nearly all actives have a fitted effect of over 50% in size
Outline: as §1

[3] = A CellTox Green Cytotoxicity Assay to monitor cytotoxicity in HEK293 cells - 8 hour (AID 1224884); further: nearly all actives have a fitted effect of over 35% in size
Outline: (§2)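 HEK293 cells premixed with CellTox Green dye were seeded at 600 cells/well and left 5 h at 37 C/5% CO2 before pin transfer of 23 nL compound in DMSO. Fluorescence from dye bound to dead-cell DNA was read during 40 h treatment.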

[4] = qHTS RealTime-Glo MT Cell Viability Assay in HepG2 cells - 16 hour (AID 1224885); further: nearly all actives have a fitted effect of over 50% in size
Outline: (§3)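 Luminescence read-out: viable HepG2 cells reduce a prosubstrate to a NanoLuc substrate, giving a signal proportional to live cell number. Reads taken at 0, 8, 16, 24, 32 and 40 h of compound exposure at 37 C.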

[5] = qHTS RealTime-Glo MT Cell Viability Assay in HEK293 cells - 24 hour (AID 1224886); further: top concentration of the series differs between compounds; nearly all actives have a fitted effect of over 50% in size
Outline: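 Nonlytic real-time viability readout: viable cells convert prosubstrate to NanoLuc substrate, giving luminescence proportional to live cell number. HEK293, 600 cells/well, compound added after 5 h, continuous culture at 37 C.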

[6] = qHTS RealTime-Glo MT Cell Viability Assay in HEK293 cells - 8 hour (AID 1224887); further: top concentration of the series differs between compounds; nearly all actives have a fitted effect of over 50% in size
Outline: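 HEK293 cells mixed with RealTime-Glo reagents (NanoLuc plus cell-permeant prosubstrate) at 600 cells/well, preincubated 5 h at 37 C/5% CO2, then given 23 nL compound in DMSO. Nonlytic luminescence from viable cells was read at 0, 8, 16, 24, 32 and 40 h.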

[7] = A CellTox Green Cytotoxicity Assay to monitor cytotoxicity in HEK293 cells - 16 hour (AID 1224888); further: nearly all actives have a fitted effect of over 35% in size
Outline: as §2

[8] = qHTS RealTime-Glo MT Cell Viability Assay in HepG2 cells - 0 hour (AID 1224889); further: nearly all actives have a fitted effect of over 50% in size
Outline: as §3

[9] = A CellTox Green Cytotoxicity Assay to monitor cytotoxicity in HepG2 cells - 8 hour (AID 1224890); further: nearly all actives have a fitted effect of over 45% in size
Outline: as §1

[10] = qHTS assay to identify small molecule antagonists of the androgen receptor (AR) signaling pathway using the MDA cell line in the presence of 0.5 nM R1881 - cell viability counter screen (AID 1259242); further: nearly all actives have a fitted effect of over 45% in size
Outline: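 MDA-kb2 cells (human breast carcinoma, stably carrying MMTV-luciferase reporter) were exposed to compounds with 0.5 nM R1881 (final) for 16 hr at 37C, 0% CO2; viability then read as live-cell protease fluorescence (CellTiter-Fluor, 30 min) in the same wells.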

[11] = molecular target: Estrogen receptor (Homo sapiens) (UniProt P03372); test: qHTS assay to identify small molecule antagonists of the estrogen receptor alpha (ER-alpha) signaling pathway using the BG1 cell line in the presence of 0.1 nM 17-beta-estradiol (AID 1259244); further: nearly all actives have a fitted effect of over 50% in size
Outline: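 VM7Luc4E2 cells (endogenous full-length ER-alpha, stable 4xERE-luciferase) were grown 5 days in phenol red-free medium with charcoal-stripped FBS, then exposed 22 h at 37C to compounds plus 0.1 nM (final) 17beta-estradiol; ONE-Glo luminescence read-out.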

[12] = qHTS assay to identify small molecule HDAC inhibitors - cell viability counter screen (AID 1259365)
Outline: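 After overnight seeding at 1,500 cells per well, wild-type HCT-116 cultures took up compounds in DMSO for 2hr at 37 C. Viable cell content came from luminescence with CellTiter-Glo.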

[13] = qHTS assay to identify small molecule agonists of the sonic hedgehog signaling (Shh) pathway - cell viability counter screen (AID 1259366); further: nearly all actives have a fitted effect of over 50% in size
Outline: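 Same-well cytotoxicity read. Gli1-Luc reporter 3T3 cells; compounds 24hr, 37C/5% CO2; CellTiter-Fluor fluorescence.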

[14] = qHTS assay to identify small molecule antagonists of the sonic hedgehog signaling (Shh) pathway - cell viability counter screen (AID 1259367); further: nearly all actives have a fitted effect of over 55% in size
Outline: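 Using CellTiter-Fluor, viability of Gli1-Luc reporter 3T3 cells is read by fluorescence in the wells used for the Shh luciferase assay. Treatment lasts 23 hr with conditioned medium, then reagent 1 hr at 37C.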

[15] = qHTS assay to identify small molecule antagonists of the sonic hedgehog signaling (Shh) pathway (AID 1259369; calls by dose curve; further: nearly all actives have a fitted effect of over 45% in size)
Outline: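 NIH/3T3-derived 3T3Gli1-Luc cells with stably integrated Gli1-Luc reporter were preincubated 4hr at 37 C, then given compounds in DMSO plus Shh conditioned medium and incubated 24hr. Firefly luciferase luminescence read after 30min reagent at room temperature.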

[16] = qHTS assay to identify small molecule antagonists of the estrogen receptor alpha (ER-alpha) signaling pathway using the BG1 cell line in the presence of 0.1 nM 17-beta-estradiol - cell viability counter screen (AID 1259241); further: nearly all actives have a fitted effect of over 40% in size
Outline: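 Estradiol-stimulated (0.1 nM) VM7Luc4E2 cells exposed to compounds 22 hr; viability measured by fluorescence of cleaved CellTiter-Fluor substrate after 30 min.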

[17] = qHTS assay to identify small molecule HDAC inhibitors (AID 1259364); further: nearly all actives have a fitted effect of over 45% in size; further: potency means the concentration at half of the fitted maximal effect; on activity change, negative = inhibition: top concentration of the series differs between compounds
Outline: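 Wild-type HCT-116 cells were plated overnight, exposed to compounds for 2 h at 37 °C, then given HDAC-Glo class I/II luminogenic reagent for 30 min at room temperature before luminescence was read.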

[18] = qHTS assay to identify small molecule agonists of the sonic hedgehog signaling (Shh) pathway (AID 1259368; calls by dose curve; further: series mostly up to about 92 µM; nearly all actives have a fitted effect of over 15% in size)
Outline: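 NIH/3T3-derived 3T3Gli1-Luc cells carrying a stably integrated Gli1 response element–firefly luciferase reporter were plated, left 4 hr at 37 C, then given compounds in DMSO for 24 hr. Luminescence was read 30 min after adding luciferase reagent.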

[19] = molecular target: Androgen receptor (Homo sapiens) (UniProt P10275); test: qHTS assay to identify small molecule antagonists of the androgen receptor (AR) signaling pathway using the MDA cell line in the presence of 0.5 nM R1881 (AID 1259243); further: nearly all actives have a fitted effect of over 50% in size
Outline: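 MDA-kb2 human breast carcinoma cells carrying an MMTV-luciferase reporter (AR- and GR-responsive) were plated, rested 5 hr at 37C, dosed with compounds, then stimulated with 0.5 nM R1881 (final) for 16 hr; luminescence was read after ONE-Glo.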

[20] = qHTS assay to identify small molecule phospholipidosis (PLD) inducers (AID 1259344; active means well fitted curve in the direction sought with a large enough effect; an effect the other way counts as inactive or inconclusive)
Outline: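 Fluorescent phospholipid staining (LipidTOX Red) measured by automated microscopy in fixed HepG2 cells after 24 h treatment; nuclei counterstained with Hoechst 33342; amiodarone as reference inducer.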
On the % scale 0 is the no-effect control and ±100 the full control effect.

Chain of Estrogen receptor (Homo sapiens) (P03372 whole entry, looked up): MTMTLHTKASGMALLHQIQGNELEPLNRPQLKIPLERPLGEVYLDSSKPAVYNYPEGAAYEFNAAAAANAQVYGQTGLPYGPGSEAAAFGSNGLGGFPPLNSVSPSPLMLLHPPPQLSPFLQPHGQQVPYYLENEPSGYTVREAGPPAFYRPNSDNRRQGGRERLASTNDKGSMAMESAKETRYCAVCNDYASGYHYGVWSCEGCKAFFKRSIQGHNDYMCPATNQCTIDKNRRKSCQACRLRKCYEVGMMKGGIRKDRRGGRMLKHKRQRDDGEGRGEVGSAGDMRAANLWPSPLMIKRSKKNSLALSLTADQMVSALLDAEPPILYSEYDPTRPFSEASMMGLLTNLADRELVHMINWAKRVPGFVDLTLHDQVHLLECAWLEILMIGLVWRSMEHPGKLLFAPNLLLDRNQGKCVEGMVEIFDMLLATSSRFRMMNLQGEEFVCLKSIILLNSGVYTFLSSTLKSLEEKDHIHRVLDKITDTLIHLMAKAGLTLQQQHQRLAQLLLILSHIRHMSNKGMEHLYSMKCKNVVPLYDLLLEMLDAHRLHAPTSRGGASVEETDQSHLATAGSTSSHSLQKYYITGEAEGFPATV
Chain of Androgen receptor (Homo sapiens) (P10275 whole entry, looked up): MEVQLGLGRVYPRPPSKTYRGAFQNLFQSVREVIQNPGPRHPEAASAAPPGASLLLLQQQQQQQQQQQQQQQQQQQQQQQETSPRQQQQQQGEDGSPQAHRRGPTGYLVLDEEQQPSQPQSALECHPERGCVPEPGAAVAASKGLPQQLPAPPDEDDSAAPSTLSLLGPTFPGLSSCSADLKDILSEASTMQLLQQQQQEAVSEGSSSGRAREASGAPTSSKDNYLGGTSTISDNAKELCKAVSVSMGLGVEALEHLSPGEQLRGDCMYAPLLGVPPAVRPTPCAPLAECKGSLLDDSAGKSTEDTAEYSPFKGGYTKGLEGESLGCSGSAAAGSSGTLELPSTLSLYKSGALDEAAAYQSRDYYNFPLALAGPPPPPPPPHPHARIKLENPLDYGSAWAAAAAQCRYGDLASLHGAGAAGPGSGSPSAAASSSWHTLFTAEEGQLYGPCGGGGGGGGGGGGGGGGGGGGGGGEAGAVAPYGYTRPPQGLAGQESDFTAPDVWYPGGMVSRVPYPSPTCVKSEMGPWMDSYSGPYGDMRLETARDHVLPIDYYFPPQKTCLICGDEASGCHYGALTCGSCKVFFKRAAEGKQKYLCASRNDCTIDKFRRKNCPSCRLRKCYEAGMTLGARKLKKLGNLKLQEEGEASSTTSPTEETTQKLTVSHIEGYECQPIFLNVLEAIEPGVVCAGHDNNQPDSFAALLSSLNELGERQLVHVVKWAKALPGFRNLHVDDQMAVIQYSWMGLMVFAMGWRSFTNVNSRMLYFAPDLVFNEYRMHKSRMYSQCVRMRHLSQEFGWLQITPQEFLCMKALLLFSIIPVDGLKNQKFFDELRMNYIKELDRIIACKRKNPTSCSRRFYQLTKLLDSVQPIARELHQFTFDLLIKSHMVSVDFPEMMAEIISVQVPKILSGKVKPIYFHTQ

SCCc1cnccn1
inactive: Potency [1] | Potency [2] | Potency [3] | Potency [4] | Potency [5] | Potency [6] | Potency [7] | Potency [8] | Potency [9] | Potency [10] | Potency [11] | Potency [12] | Potency [13] | Potency [14] | Potency [15]

CCCCCCCCCCCCCOC(=O)CCSCCC(=O)OCCCCCCCCCCCCC
inactive: cytotoxicity [1] 4.63% [at 15.8 µM] | cytotoxicity increase [2] -0.352% [at 15.8 µM] | cytotoxicity increase [3] 12.5% [at 15.8 µM] | activity change, negative = cytotoxic [4] -6.5% [at 15.8 µM] | activity change, negative = cytotoxicity [5] -2.9% [at 15.8 µM] | activity change, negative = cytotoxicity [6] -5.3% [at 15.8 µM] | activity change [7] 17.2% [at 15.8 µM, hits give high values] | activity change, negative = cytotoxicity [8] -15% [at 15.8 µM] | cytotoxicity increase [9] 4.96% [at 15.8 µM] | activity change, negative = cytotoxicity [16] 6.24% [at 19 µM] | viability change, negative = cytotoxic [10] 3.47% [at 19 µM] | activity change, negative = inhibition [17] 3.35% [at 19 µM] | activity change, negative = cytotoxicity [12] 6.04% [at 19 µM] | viability change, negative = cytotoxic [13] 2.43% [at 19 µM] | viability change, negative = cytotoxic [14] -3.37% [at 19 µM] | activity change [18] -0.0494% [at 18.9 µM, hits give high values] | activity change, negative = inhibition [15] 8.97% [at 19 µM]

CC(C)COC(=O)COc1cc(Cl)c(Cl)cc1Cl
inactive: Potency [1] | Potency [2] | Potency [3] | Potency [4] | Potency [5] | Potency [6] | Potency [7] | Potency [8] | Potency [9] | Potency [16] | Potency [11] | Potency [17] | Potency [12] | Potency [13] | Potency [14] | Potency [15]

C1=CCC2CC=CC2C1 (centres undefined)
inactive: Potency [1] | Potency [2] | Potency [3] | Potency [4] | Potency [5] | Potency [6] | Potency [7] | Potency [8] | Potency [9] | Potency [10] | Potency [19] | Potency [17] | Potency [12] | Potency [13] | Potency [14] | Potency [18]

CCCCCC
inactive: Potency [1] | Potency [2] | Potency [3] | Potency [4] | Potency [5] | Potency [6] | Potency [7] | Potency [8] | Potency [9] | Potency [16] | Potency [10] | Potency [17] | Potency [12] | Potency [13] | Potency [14] | Potency [18] | Potency [15]

Cc1ccc(N(CC2=NCCN2)c2cccc(O)c2)cc1
inactive: Potency [1] | Potency [2] | Potency [3] | Potency [4] | Potency [5] | Potency [6] | Potency [7] | Potency [8] | Potency [9] | Potency [16] | Potency [11] | Potency [20] | Potency [17] | Potency [12] | Potency [18]

O=C1OC[C@H](Cc2cccc(O)c2)[C@H]1Cc1cccc(O)c1
inactive: Potency [1] | Potency [2] | Potency [3] | Potency [4] | Potency [5] | Potency [6] | Potency [7] | Potency [8] | Potency [9] | Potency [16] | Potency [10] | Potency [17] | Potency [12] | Potency [13] | Potency [14] | Potency [18] | Potency [15]

CC[C@@H](CO)NCCN[C@@H](CC)CO
inactive: Potency [1] | Potency [2] | Potency [3] | Potency [4] | Potency [5] | Potency [6] | Potency [7] | Potency [8] | Potency [9] | Potency [16] | Potency [10] | Potency [20] | Potency [17] | Potency [13] | Potency [14] | Potency [18] | Potency [15]

O=C1OC(=O)c2c(Br)c(Br)c(Br)c(Br)c21
inactive: Potency [1] | Potency [2] | Potency [3] | Potency [4] | Potency [5] | Potency [6] | Potency [7] | Potency [8] | Potency [9] | Potency [16] | Potency [10] | Potency [17] | Potency [12] | Potency [13] | Potency [14] | Potency [18] | Potency [15]

CC1CCCO1 (centres undefined)
inactive: Potency [1] | Potency [2] | Potency [3] | Potency [4] | Potency [5] | Potency [6] | Potency [7] | Potency [8] | Potency [9] | Potency [16] | Potency [10] | Potency [17] | Potency [12] | Potency [13] | Potency [14] | Potency [18] | Potency [15]

O=C(O)c1cccc(Oc2ccccc2)c1
inactive: Potency [1] | Potency [2] | Potency [3] | Potency [4] | Potency [5] | Potency [6] | Potency [7] | Potency [8] | Potency [9] | Potency [10] | Potency [11] | Potency [17] | Potency [12] | Potency [13] | Potency [14] | Potency [18] | Potency [15]

CCN(CC)CCOC(=O)C(c1ccccc1)c1ccccc1
inactive: Potency [1] | Potency [2] | Potency [3] | Potency [4] | Potency [5] | Potency [6] | Potency [7] | Potency [8] | Potency [9] | Potency [16] | Potency [20] | Potency [17] | Potency [12] | Potency [13] | Potency [14] | Potency [15]

CC/C=C\C/C=C\C/C=C\CCCCCCCC(=O)OCC
inactive: Potency [1] | Potency [2] | Potency [3] | Potency [4] | Potency [5] | Potency [6] | Potency [7] | Potency [8] | Potency [9] | Potency [16] | Potency [17] | Potency [12] | Potency [13] | Potency [14]

O=C(Nc1ccc(C(=O)O)c(O)c1)c1ccccc1
inactive: Potency [1] | Potency [2] | Potency [3] | Potency [4] | Potency [5] | Potency [6] | Potency [7] | Potency [8] | Potency [9] | Potency [10] | Potency [11] | Potency [20] | Potency [12] | Potency [13] | Potency [14] | Potency [18] | Potency [15]
active: Potency [17] 1680 nM
